# From PubChem BioAssay AID651636 (Sanford-Burnham Center for Chemical Genomics, 2012)
# The campaign covered roughly 360,000 compounds. About 3,000 (0.83%) were called active. What follows is part of a selection rich in actives, with near analogues and random picks from the rest. Unmarked numbers belong to inactive results. Rule as the data show it: active = inhibition above about 38%; inactive = the rest.
# Target: G-protein coupled receptor 183 (Homo sapiens) (UniProt P32249)
# Test: EBI2 receptor antagonists, beta-arrestin recruitment, primary screen, cell-based, luminescence, 7a,25-OHC stimulation, uHTS (AID 651636);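 also: enzyme fragment complementation signal reports receptor beta-arrestin coupling in cells; 0% = agonist plus DMSO wells and 100% = wells without agonist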
# Details: 7a,25-OHC stimulated, at 5 µM, active compounds read high
# G-protein coupled receptor 183 (Homo sapiens), sequence (P32249 whole entry, looked up, the tested form may be a part): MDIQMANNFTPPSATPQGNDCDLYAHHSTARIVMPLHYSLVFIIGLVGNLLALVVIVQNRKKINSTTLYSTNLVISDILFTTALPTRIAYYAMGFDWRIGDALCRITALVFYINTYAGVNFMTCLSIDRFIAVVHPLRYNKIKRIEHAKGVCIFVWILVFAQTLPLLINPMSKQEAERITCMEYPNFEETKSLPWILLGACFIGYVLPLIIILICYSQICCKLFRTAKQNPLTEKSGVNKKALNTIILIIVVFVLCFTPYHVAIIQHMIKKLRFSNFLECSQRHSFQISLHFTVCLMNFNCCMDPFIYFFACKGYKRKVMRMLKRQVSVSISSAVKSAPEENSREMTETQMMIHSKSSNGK
row,SMILES,inhibition
1,O=S(=O)(c1ccc(Cl)s1)N1CCC2(CC1)OCCO2,1.76%
2,COc1ccccc1C(c1nnnn1C(C)(C)C)N1CCN(Cc2ccccc2)CC1 (configuration not stated),-27.6%
3,CC1=NNC(=O)C1Cc1c(Cl)cccc1Cl (configuration not stated),9.3%
4,CCCCCCCCN1C(=O)[C@H](CC(=O)NCC23CC4CC(CC(C4)C2)C3)C[C@@]2(C(=O)OC)CCCCC=C12,8.12%
5,COc1ccc2cc(C3=CC(=O)C[C@H](c4ccc5c(c4)OCO5)C3)ccc2c1,71.7% (active)
6,COc1ccc(OCc2cc(C(=O)N3CCCC3)no2)c2ccccc12,-12.2%
7,CCOc1ccc(CN(Cc2ccco2)S(=O)(=O)c2ccc(-n3cnnn3)c(OC)c2)cc1,50.9% (active)
8,COc1cccc(C2=CC(=O)C[C@H](c3ccc(OC)c(OC)c3)C2)c1,10.2%
9,COc1ccc2c(c1)C(=O)Nc1cc(Cl)ccc1N2,10.9%
10,O=C(NCCN1CCCC(O)C1)c1cc(COc2c(F)cccc2F)on1 (configuration not stated),-9.61%
11,Cc1cc(C)cc(N(CC(=O)NCCSCc2ccco2)S(C)(=O)=O)c1,3.14%
12,CCOc1ccc(CCN2C(=S)N([C@@H](CC(C)C)CN3CCC[C@@H]3CN3C(=S)NC[C@@H]3Cc3ccc(O)cc3)C[C@@H]2Cc2ccc(O)cc2)cc1,51.8% (active)
13,O=C(CSc1ccccc1)Nc1cc(Cl)ccc1Oc1ccccc1,63.2% (active)
14,CC(OC(=O)c1ccc(-n2cnnn2)cc1)C(=O)NCc1ccccc1 (configuration not stated),-7.1%
15,CCC1SC(CC)C(=O)N(CC(=O)NC2CCCCC2)C1=O (configuration not stated),-0.813%
16,CCC1Nc2ncnc(N3CCN(c4ccccc4)CC3)c2N(Cc2ccc(Cl)cc2)C1=O (configuration not stated),68.8% (active)
17,COc1ccccc1CNC(=O)C1CCN(c2nc3ccccc3o2)CC1,4.11%
18,CCOC(=O)C1(O)CC(C)=NN1C(=O)c1cccc(Br)c1 (configuration not stated),-21.3%
19,C=CCn1c(C(C)NC(=O)CC)nc2ccccc21 (configuration not stated),-24.2%
20,CC1Oc2ccccc2N(Cc2cccnc2)C1=O (configuration not stated),2.36%
21,O=C(Nc1cc2c3c(c1)CC(=O)N3CCC2)c1ccccc1F,-3.38%
22,CC(C)Oc1ccc(C(=O)NC(C)(C)CO)cc1,-14.5%

row,SMILES,inhibition
1,CCN(CC)CCNc1nc(-c2ccc(OC(F)F)cc2)c(C)s1,7.54%
2,CC(=O)Nc1ccc(CNc2nc(NCCN(C)C)nc3cc(-c4ccccc4)sc23)cc1,0.94%
3,CCc1ccccc1NC(=O)c1ccc2c(c1)CCN2S(C)(=O)=O,-1.7%
4,Cc1ccc(S(=O)(=O)NCCNC(C)c2ccc(Br)cc2)cc1 (configuration not stated),43.7% (active)
5,c1ccc(C(c2ccccc2)N2CCN(Cc3nnnn3C3CCCCC3)CC2)cc1,60.9% (active)
6,Cc1nc(-c2ccccc2)sc1C(=O)/C=C/c1ccccc1,55.4% (active)
7,CC(=O)C[C@@H]1OC[C@H](CO)N1S(=O)(=O)c1ccc(C)cc1,3.35%
8,Fc1ccc(Cn2nnnc2C(c2cccs2)N2CCCCCC2)cc1 (configuration not stated),6.98%
9,COc1ccc(CCNC(=O)CCn2c(=O)c3ccccc3n(CC(=O)NCC3CCCO3)c2=O)cc1OC (configuration not stated),-15.5%
10,CC(C)c1ccc(N2CC(C(=O)Nc3nccs3)CC2=O)cc1 (configuration not stated),5.79%
11,COc1cc2c(cc1OC)CC1(CCCCC1)N=C2,7.31%
12,CC(CNc1ccc([N+](=O)[O-])cc1)NC(=O)c1ccccc1Br (configuration not stated),28.5%
13,CCN1CCN(C(=O)CCN2C(=O)c3ccccc3C2=O)CC1,5.39%
14,COc1ccc(S(=O)(=O)NCC(=O)NCc2cc(=O)n(C)c(=O)n2C)cc1F,2.08%
15,CCCCn1nnnc1C(c1ccccc1)N1CCN(c2ccccc2OC)CC1 (configuration not stated),1.91%
16,O=C(CN1CCN(S(=O)(=O)c2ccc(Cl)s2)CC1)N1CCCCC1,-6.5%
17,CCOC(=O)N1CCN(C(=O)CSc2nc(C)nc3c2c(=O)n(C)c(=O)n3C)CC1,-7.04%
18,COc1ccc(NC(=O)N2CCC(Cc3ccccc3)CC2)cc1,65.5% (active)
19,CN(Cc1ccc(F)cc1)C(=O)COc1ccc2ccccc2c1,93.1% (active)
20,CCOC(=O)[C@]12CCCC=C1N(CCC1=CCCCC1)C(=O)[C@H](CC(=O)N1CCCCC1)C2,8.47%
21,CC(=O)N1c2ccc(S(=O)(=O)NCCC(=O)N(C)C3CCCCC3)cc2CC1C (configuration not stated),-4.73%
22,CC1CN(C(=S)Nc2cccc(F)c2)CC(C)O1 (configuration not stated),-5.04%

row,SMILES,inhibition
1,Cc1ccc(C(=O)N2CCCc3ccccc32)c(Cl)c1,10.8%
2,O=C(C(c1ccccc1)c1ccccc1)N1CCN(CC(O)COc2ccccc2)CC1 (configuration not stated),53.5% (active)
3,O=C(c1ccc(OC2CCN(C(=O)c3cccnc3)CC2)cc1)N1CCCCCC1,-4.37%
4,CN(CC(=O)NC1CCN(Cc2ccccc2)CC1)S(=O)(=O)c1ccc(Cl)s1,1.99%
5,CCOC(=O)[C@]12CCCC=C1N(CCC1=CCCCC1)C(=O)[C@H](CC(=O)N1CCSCC1)C2,7.49%
6,Cc1ccc(-n2nc(-c3ccco3)cc2C(=O)NCc2cccnc2)cc1,7.84%
7,CO/N=C(/CS(=O)(=O)c1ccc(Br)cc1)c1ccc(OC)cc1,2.11%
8,COc1ccc(-c2cc(NC=O)c3ncc(-c4cc(OC)c(OC)c(OC)c4)n3c2)c(OC)c1,15.5%
9,CCC1([N+](=O)[O-])COC(c2ccc(C(C)C)cc2)OC1 (configuration not stated),-3.46%
10,Nc1nc(SCC(=O)NN(c2ccccc2)c2ccccc2)n[nH]1,-1.98%
11,Cc1cc(C)c(C#N)c(SCc2ccc3c(c2)OCO3)n1,-1.67%
12,COC(=O)[C@H](Cc1ccccc1)NC(=O)[C@@H]1C[C@H]1[C@@H](NC(=O)OCc1ccccc1)c1ccccc1,16.3%
13,O=C(COc1nsnc1N1CCOCC1)Nc1ccccc1Cl,-1.57%
14,Cc1noc(C)c1-c1ccc(C(=O)NCc2ccncc2)c2occc12,-22.7%
15,CCCCN1CC(CO)Oc2cccc(F)c2S1(=O)=O (configuration not stated),-9.52%
16,COc1cccc(-c2cnc(OC(C)(C)C)nc2OC(C)(C)C)c1,-3.37%
17,COc1ccccc1-n1c(=S)[nH]c2c(sc(=S)n2-c2ccc(C)cc2C)c1=O,0.762%
18,Cc1ccc(S(=O)(=O)N2[C@@H](Cc3ccccc3)CO[C@H]2CC(=O)OCc2ccccc2)cc1,23%
19,O=C(Nc1ccc2c(c1)CCC2)c1cccc(S(=O)(=O)N2CCN(c3ccc(F)cc3)CC2)c1,-5.81%
20,O=C(NCCCc1ccccc1)C1CCC(=O)N(CCc2ccc(Cl)cc2)C1 (configuration not stated),63.7% (active)
21,O=C(CC(c1ccccc1)c1ccccc1)NCC(O)c1ccc([N+](=O)[O-])cc1 (configuration not stated),68.3% (active)
22,CCCCN=C1C([N+](=O)[O-])=CC=C2C1=NC1(CCCCC1)N2O,68.4% (active)

row,SMILES,inhibition
1,COc1ccc(C(c2nnnn2C2CCCCC2)N2CCN(c3ccccc3F)CC2)cc1 (configuration not stated),31.1%
2,CCNC(=S)N1CCN(S(=O)(=O)c2ccc(Cl)s2)CC1,-5.4%
3,O=C(COc1ccc(Cl)cc1)N1CCN(c2cccc(C(F)(F)F)c2)CC1,84.9% (active)
4,CC(NC(=O)C1CCCN(S(=O)(=O)c2ccc(-n3cnnn3)cc2)C1)c1ccc(F)cc1 (configuration not stated),-4.68%
5,CCn1c(C)c(C)c2cc(C(=O)N3CCN(c4cccc(C)c4C)CC3)ccc21,15.1%
6,COc1ccccc1CC1(C)C(=O)Nc2ccc(OC(F)(F)F)cc21 (configuration not stated),3.59%
7,COc1cc(S(=O)(=O)N(Cc2cccs2)C2CC2)ccc1-n1cnnn1,6.23%
8,N#Cc1ncc(C(F)(F)F)cc1Oc1cccnc1,-11%
9,Cc1c(CN2CCCC(C(=O)c3cccc(Cl)c3)C2)c(=O)n(-c2ccccc2)n1C (configuration not stated),5.82%
10,Cc1ccc(-n2c(CNc3ccc(F)cc3)nnc2SCC(=O)N2CCOCC2)cc1,7.68%
11,CCCCOCCCNC(=O)C[C@@H]1C[C@@]2(C(=O)OCC)CCCC=C2N(CCC2=CCCCC2)C1=O,1.45%
12,O=C(CCc1ccccc1)NNC(=O)COc1ccc(Cl)cc1,38.4% (active)
13,CCOc1ccc(CCNC(=O)C(CC)n2nc(C)n3c(cc4sccc43)c2=O)cc1OCC (configuration not stated),0.672%
14,Cc1c(NC(=O)CN2C(=O)C(=O)N(Cc3ccccc3)C2=O)c(=O)n(-c2ccccc2)n1C,0.531%
15,COc1ccc(C(C#N)=C2C=CC(=NO)c3ccccc32)cc1,17.2%
16,COc1cc(/C=C(/NC(=O)c2ccccc2)C(=O)Nc2cccc(O)c2)c([N+](=O)[O-])cc1OC,5.05%
17,CCc1ccccc1NC(=O)NCCN1CCCCC1,4.39%
18,CC(C)c1cc(Cn2c3ccccc3c(=O)n2C(C)Cn2cc(C3CC3)nn2)on1 (configuration not stated),-7.98%
19,Cc1nc2ccc(C(=O)N3CCN(c4ccccc4)CC3)cc2s1,65.3% (active)
20,Cc1cccc(-n2c(O)c(C=Nc3ccccc3N)c(=O)[nH]c2=O)c1,95.3% (active)
21,Cc1cccc(NS(=O)(=O)c2ccc(C)c(C(=O)NCc3cccnc3)c2)c1,-2.61%
